The text below walks through data of ChEMBL document CHEMBL1201862, “PubChem BioAssay data set” (2004).

Molecules are shown by their SMILES. In all, about 400,000 compounds went through this assay and about 1,900 (0.47%) were called active. Roughly 14% stayed inconclusive and do not appear here. The rule behind the calls is not given here. Only a selection was taken, and actives are over-represented in it overall.

Ataxin-2 (Homo sapiens), sequence (Q99700 whole entry): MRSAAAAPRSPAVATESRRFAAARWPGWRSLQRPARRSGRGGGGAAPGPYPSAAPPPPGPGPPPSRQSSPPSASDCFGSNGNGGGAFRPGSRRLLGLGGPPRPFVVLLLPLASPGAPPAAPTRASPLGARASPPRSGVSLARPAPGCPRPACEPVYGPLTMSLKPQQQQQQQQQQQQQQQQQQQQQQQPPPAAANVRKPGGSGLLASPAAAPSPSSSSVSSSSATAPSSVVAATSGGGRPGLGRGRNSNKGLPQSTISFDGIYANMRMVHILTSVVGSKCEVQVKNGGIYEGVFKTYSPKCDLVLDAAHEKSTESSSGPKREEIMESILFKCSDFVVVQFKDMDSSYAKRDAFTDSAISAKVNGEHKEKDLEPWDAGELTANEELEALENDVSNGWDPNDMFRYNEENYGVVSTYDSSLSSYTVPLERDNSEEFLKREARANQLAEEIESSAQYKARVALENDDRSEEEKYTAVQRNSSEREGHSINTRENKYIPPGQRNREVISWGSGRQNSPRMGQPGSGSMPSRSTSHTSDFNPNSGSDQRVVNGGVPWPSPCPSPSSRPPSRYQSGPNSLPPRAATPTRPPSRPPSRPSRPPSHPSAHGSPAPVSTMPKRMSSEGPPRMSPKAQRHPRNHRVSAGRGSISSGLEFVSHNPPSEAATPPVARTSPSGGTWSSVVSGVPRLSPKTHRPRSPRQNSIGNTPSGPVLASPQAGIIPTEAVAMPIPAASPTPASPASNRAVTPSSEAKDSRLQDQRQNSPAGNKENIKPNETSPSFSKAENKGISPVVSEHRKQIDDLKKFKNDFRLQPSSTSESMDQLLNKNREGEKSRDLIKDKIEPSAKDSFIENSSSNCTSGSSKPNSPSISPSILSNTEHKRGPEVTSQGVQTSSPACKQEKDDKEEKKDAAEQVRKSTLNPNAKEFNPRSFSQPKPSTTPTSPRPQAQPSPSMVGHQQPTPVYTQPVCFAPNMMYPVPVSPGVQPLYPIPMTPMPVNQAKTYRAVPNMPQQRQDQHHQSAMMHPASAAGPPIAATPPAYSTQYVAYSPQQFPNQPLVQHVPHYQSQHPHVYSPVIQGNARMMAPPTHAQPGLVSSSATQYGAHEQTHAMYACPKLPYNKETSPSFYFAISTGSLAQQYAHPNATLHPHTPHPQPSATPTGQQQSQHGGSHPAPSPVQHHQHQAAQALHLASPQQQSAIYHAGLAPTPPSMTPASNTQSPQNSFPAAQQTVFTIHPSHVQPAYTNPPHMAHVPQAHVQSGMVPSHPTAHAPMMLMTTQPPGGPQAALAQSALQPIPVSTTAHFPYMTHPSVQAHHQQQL

This assay concerns the target Ataxin-2 (Homo sapiens) (UniProt Q99700). As to the kind of experiment: qHTS for Inhibitors of ATXN expression. It counts as functional. (In qHTS, concentration-response curves come from the screen itself.)
For the compound `Oc1nc2ccccc2n1C1CCN(C(CCc2ccccc2)c2nnnn2C2CCCCC2)CC1` (stereo unspecified), the Potency is 39.8 µM (active).

For the compound `N=C(N)N/N=C/c1ccc(N2CCOCC2)cc1`, the Potency result was “inactive”.

As to `CC(C)(C)C(=O)c1cn(Cc2ccccc2)c2ccccc12`, the Potency entry is “inactive”.

Take `COc1ccc(-c2c/c(=N\CCC(=O)O)c3cc(C)ccc3o2)cc1`: the Potency result is “inactive”.

Consider `C=CC[N+]1(C)C2CCC1CC(O)C2` (stereo unspecified), for which the Potency entry is “inactive”.

Turning to `Cc1cccc(C)c1-n1nnnc1C(c1cccs1)N1CCC2(CC1)C(=O)NCN2c1ccccc1` (stereo unspecified), the Potency is 31.6 µM (active).

For the compound `O=C(NNC(=O)C12CC3CC(CC(C3)C1)C2)c1ccccc1F`, the Potency result is “inactive”.

`CCCNC(=O)c1c(N)n(CC2CCCO2)c2nc3ccccc3nc12` (stereo unspecified): the Potency result was “inactive”.

Regarding `CN(C)c1c([N+](=O)[O-])cc(N2C(=O)C=CC2=O)cc1[N+](=O)[O-]`, the Potency is 25.1 µM (active).

Turning to `Nc1c(C(=O)NCc2ccco2)c2nc3ccccc3nc2n1Cc1ccccc1`, the Potency result was “inactive”.

Take `COc1ccc2c3c([nH]c2c1)C(C)=NCC3`: the Potency result is “inactive”.

Consider `O=C1NCN(c2ccccc2)C12CCN(C(c1ccccc1OC(F)(F)F)c1nnnn1Cc1ccccc1)CC2` (stereo unspecified), for which the Potency is 39.8 µM (active).

Turning to `COc1cccc(CNCCc2cccc(F)c2)c1OC`, the Potency entry is “inactive”.

In the case of `CCN(CC)c1ccc(N/C=C2\C(=O)NC(=O)N(Cc3ccco3)C2=O)cc1`, the Potency entry is “inactive”.

For `COc1cccc(C(=O)NCc2nc(-c3cccc(NC(=O)c4ccoc4C)c3)oc2C)c1OC`, the Potency is 28.2 µM (active).

As for `COC(=O)Cn1cc(C=C2C(=O)N(C)C(=O)N(C)C2=O)c2ccccc21`, the Potency result is “inactive”.

In the case of `CC[N+](C)(CC)CCC[n+]1c(-c2ccccc2)c2cc(N)ccc2c2ccc(N)cc21`, the Potency is 11.2 µM (active).

As to `O=C(NCC1=C(c2ccc3ccccc3c2)C[C@@H]2CC[C@H]1N2Cc1ccco1)c1ccc([N+](=O)[O-])cc1`, the Potency is 31.6 µM (active).

`CC[C@@H](O)C[C@H]1CCC[C@@]2(C[C@@H]3OC(=O)/C=C/[C@@](C)(O)[C@@H](O)[C@H](C)[C@@H](O)[C@H](OC4CCC(N(C)C)C(C)O4)[C@@H](O)[C@](C)(O)CCCCC/C=C/[C@@H]4CC(C)(C)O[C@@]4(O)C[C@H](O2)[C@H]3C)O1` (stereo partly specified): the Potency was 2.99 µM (active).

As to `CC(C)OC(=O)c1c(N)n(CC2CCCO2)c2nc3ccccc3nc12` (stereo unspecified), the Potency result was “inactive”.

Take `COc1ccc(CN2Cc3cnnn3-c3ccccc3C2C#N)cc1` (stereo unspecified): the Potency is 12.6 µM (active).

In the case of `CC1(C)OC(c2ccccc2)=C/C(=C/C=C2C(=O)NC(=O)NC2=O)O1`, the Potency result was “inactive”.

On to `COc1ccc(-n2c(/C=C/c3ccc(O)cc3)nc3ccccc3c2=O)cc1`, for which the Potency entry is “inactive”.

`CCCCNC(=O)c1c(N)n(CCCOC)c2nc3ccccc3nc12`: the Potency entry is “inactive”.

Consider `CSCCC(c1nnnn1C1CCCCC1)N1CCC2(CC1)C(=O)NCN2c1ccccc1` (stereo unspecified), for which the Potency is 39.8 µM (active).

For the compound `C[C@H]1CC[C@@H]2[C@@H](C)[C@H]3[C@H](C[C@H]4[C@@H]5CC=C6C[C@@H](O[C@@H]7O[C@H](CO)[C@H](O)[C@H](O[C@@H]8O[C@H](CO)[C@@H](O)[C@H](O)[C@H]8O)[C@H]7O[C@@H]7O[C@@H](C)[C@H](O)[C@@H](O)[C@H]7O)CC[C@]6(C)[C@H]5CC[C@]34C)N2C1`, the Potency was 22.4 µM (active).

For `CCC(Nc1ccccc1N)=C1C(=O)NC(=O)NC1=O`, the Potency entry is “inactive”.

For the compound `CCOC(=O)c1c(N)n(Cc2ccco2)c2nc3ccccc3nc12`, the Potency entry was “inactive”.

With `CC(C)OCC(O)CN1CC2C[C@@H](C1)Cn1c2cccc1=O` (stereo partly specified), the Potency result is “inactive”.

In the case of `C[C@@]12CC[C@H]3[C@@H](CC[C@]4(O)C[C@H](O)CC[C@@]34C=O)[C@]1(O)CC[C@@H]2C1=CC(=O)OC1`, the Potency was 0.708 µM (active).

Consider `CCCCCc1nc2c(c(=O)c3ccccc3n2C)c(=O)n1C1CCCCCC1`, for which the Potency was 31.6 µM (active).

Regarding `COc1ccc(-n2nnnc2C(c2ccnc3ccccc23)N2CCC3(CC2)C(=O)NCN3c2ccccc2)cc1` (stereo unspecified), the Potency was 39.8 µM (active).

Turning to `C=C1C(=O)O[C@@H]2C[C@@H](C)[C@@H]3C=CC(=O)[C@@]3(C)[C@@H](OC(=O)CC(=O)O[C@H]3[C@@H]4C(=C)C(=O)O[C@@H]4C[C@@H](C)[C@@H]4C=CC(=O)[C@]43C)[C@H]12`, the Potency was 0.562 µM (active).

Consider `CCCCCN1C(=O)c2cc(OC)ccc2[C@@]2(C(=O)OCC)Cc3cc(OC)ccc3[C@@H]12`, for which the Potency is 11.2 µM (active).

As for `CC(=O)OC(C)(C)/C=C/C(=O)[C@](C)(O)[C@H]1[C@H](O)C[C@@]2(C)[C@@H]3CC=C4[C@H](C[C@H](O)C(=O)C4(C)C)[C@]3(C)C(=O)C[C@]12C`, the Potency was 39.8 µM (active).

Take `CN1C(=O)/C(=C/c2cccn2-c2ccc3ccccc3c2)C(=O)NC1=S`: the Potency was 39.8 µM (active).

For `O=C1NCN(c2ccccc2)C12CCN(C(c1cccc3ccccc13)c1nnnn1Cc1ccccc1)CC2` (stereo unspecified), the Potency is 39.8 µM (active).

For `CC(=O)O[C@H]1CCC2C3CCC4=CC(=O)CCC4=C3C=C[C@@]21C` (stereo partly specified), the Potency entry is “inactive”.

On to `CCOC(=O)[C@]12Cc3cc(C)ccc3[C@H]1N(C(C)C)C(=O)c1ccccc12`, for which the Potency is 11.2 µM (active).

Take `COc1ccc(C(=O)C2CCCN(Cc3cnc(C)s3)C2)c(OC)c1` (stereo unspecified): the Potency result was “inactive”.

`COc1ccc(-n2nnnc2C(c2ccccc2OC(F)(F)F)N2CCC3(CC2)C(=O)NCN3c2ccccc2)cc1` (stereo unspecified): the Potency was 39.8 µM (active).

Take `CN(C)c1ccc(C=C2C(=O)NC(=S)NC2=O)cc1`: the Potency was 44.7 µM (active).

`C=C1C(=O)O[C@@H]2C[C@@H](C)[C@@H]3C=CC(=O)[C@@]3(C)[C@@H](O)[C@H]12`: the Potency was 20 µM (active).

`CC(=O)OC(C)(C)/C=C/C(=O)C(C)(O)C1C(O)CC2(C)C3CC=C4C(CC(O)C(=O)C4(C)C)C3(C)C(=O)CC12C` (stereo unspecified): the Potency is 0.189 µM (active).

As to `CC[C@H](C)/C=C(C)/C=C/C1=CC2=C(Cl)C(=O)[C@](C)(OC(C)=O)C(=O)C2=CO1`, the Potency was 28.2 µM (active).

Turning to `CCCCn1c(N)c(C(=O)OCCOC)c2nc3ccccc3nc21`, the Potency entry is “inactive”.

Consider `Oc1nc2ccccc2n1C1CCN(C(c2cc3ccccc3o2)c2nnnn2Cc2ccccc2)CC1` (stereo unspecified), for which the Potency was 10 µM (active).

As for `Oc1nc2ccccc2n1C1CCN(C(CCc2ccccc2)c2nnnn2-c2ccc3c(c2)OCCO3)CC1` (stereo unspecified), the Potency was 39.8 µM (active).

With `CCn1nc(/C=C/c2ccccc2)nc2c(=O)n(C)c(=O)nc1-2`, the Potency was 10.6 µM (active).

Regarding `COc1ccc(-n2c(/C=C/c3ccc(O)c(OC)c3)nc3ccccc3c2=O)cc1`, the Potency entry is “inactive”.

As to `Cc1oc(-c2ccccc2Cl)nc1CN1C(=O)CN=C(c2ccccc2)c2cc(Cl)ccc21`, the Potency was 44.7 µM (active).
